Records with an inconclusive call do not appear. The source made the active and inactive calls. Calls follow the shape of the dose curve; as a rule, active = well fitted inhibition curve with a large enough effect; inconclusive = small, poorly fitted or top-dose-only effect; inactive = flat fitted curve, though single readings scatter.
Experiments:
[1] = qHTS profiling for inhibitors of Plasmodium falciparum proliferation (AID 504749);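 also: 0% = DMSO vehicle and full inhibition = artemisinin control; nearly all actives have a fitted effect of over 60% in size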; conditions: P. falciparum in erythrocytes, SYBR Green DNA, 72 h, at 28.7 µM (top of the series)
Procedure, shortened: (§1)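 Parasite proliferation within erythrocytes, 72 h exposure. Endpoint: SYBR Green I fluorescence after overnight lysis at room temperature. Controls: 0.29 uM artemisinin, DMSO.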

3D7 = assay: as above; conditions: P. falciparum in erythrocytes, SYBR Green DNA, 72 h; series mostly up to 28.7 µM
Procedure, shortened: as §1

7G8 = assay: as above; conditions: P. falciparum in erythrocytes, SYBR Green DNA, 72 h; series mostly up to 28.7 µM
Procedure, shortened: as §1

AA1029 = assay: as above; conditions: P. falciparum in erythrocytes, SYBR Green DNA, 72 h; series mostly up to 28.7 µM
Procedure, shortened: as §1

AS120 = assay: as above; conditions: P. falciparum in erythrocytes, SYBR Green DNA, 72 h; series mostly up to 28.7 µM
Procedure, shortened: as §1

ATS189 = assay: as above; conditions: P. falciparum in erythrocytes, SYBR Green DNA, 72 h; series mostly up to 28.7 µM
Procedure, shortened: as §1

ATS95 = assay: as above; conditions: P. falciparum in erythrocytes, SYBR Green DNA, 72 h; series mostly up to 28.7 µM
Procedure, shortened: as §1

C2A = assay: as above; conditions: P. falciparum in erythrocytes, SYBR Green DNA, 72 h; series mostly up to 28.7 µM
Procedure, shortened: as §1

CP185 = assay: as above; conditions: P. falciparum in erythrocytes, SYBR Green DNA, 72 h; series mostly up to 28.7 µM
Procedure, shortened: as §1

CP191 = assay: as above; conditions: P. falciparum in erythrocytes, SYBR Green DNA, 72 h; series mostly up to 28.7 µM
Procedure, shortened: as §1

CP192 = assay: as above; conditions: P. falciparum in erythrocytes, SYBR Green DNA, 72 h; series mostly up to 28.7 µM
Procedure, shortened: as §1

CP194 = assay: as above; conditions: P. falciparum in erythrocytes, SYBR Green DNA, 72 h; series mostly up to 28.7 µM
Procedure, shortened: as §1

c1ccc(-n2cnnn2)cc1
inactive: activity, negative = inhibition ([1]; parasite line A) 4.13% | activity, negative = inhibition ([1]; parasite line B) -7.64% | Potency (3D7) | Potency (7G8) | Potency (AA1029) | Potency (AS120) | Potency (ATS189) | Potency (ATS95) | Potency (C2A) | Potency (CP185) | Potency (CP191) | Potency (CP192) | Potency (CP194)

COc1ccc(C(=O)CCC(=O)O)c2ccccc12
inactive: activity, negative = inhibition ([1]; parasite line A) 16.4% | activity, negative = inhibition ([1]; parasite line B) 8.35% | Potency (3D7) | Potency (7G8) | Potency (AA1029) | Potency (AS120) | Potency (ATS189) | Potency (ATS95) | Potency (C2A) | Potency (CP185) | Potency (CP191) | Potency (CP192) | Potency (CP194)

O=C(O)CCCC/C=C(\c1ccccc1)c1cccnc1
inactive: activity, negative = inhibition ([1]; parasite line A) 3.33% | activity, negative = inhibition ([1]; parasite line B) 8.41% | Potency (3D7) | Potency (7G8) | Potency (AA1029) | Potency (AS120) | Potency (ATS189) | Potency (ATS95) | Potency (C2A) | Potency (CP185) | Potency (CP191) | Potency (CP192) | Potency (CP194)

O=C(O)COc1ccc(CCNS(=O)(=O)c2ccccc2)s1
inactive: activity, negative = inhibition ([1]; parasite line A) 12.4% | activity, negative = inhibition ([1]; parasite line B) -10.1% | Potency (3D7) | Potency (7G8) | Potency (AA1029) | Potency (AS120) | Potency (ATS189) | Potency (ATS95) | Potency (C2A) | Potency (CP185) | Potency (CP191) | Potency (CP192) | Potency (CP194)

Cc1ncc[nH]1
inactive: activity, negative = inhibition ([1]; parasite line A) 1.23% | activity, negative = inhibition ([1]; parasite line B) 14.4% | Potency (3D7) | Potency (7G8) | Potency (AA1029) | Potency (AS120) | Potency (ATS189) | Potency (ATS95) | Potency (C2A) | Potency (CP185) | Potency (CP191) | Potency (CP192) | Potency (CP194)

C[Si](C)(C)O[Si](C)(C)C
inactive: activity, negative = inhibition ([1]; parasite line A) 4.89% | activity, negative = inhibition ([1]; parasite line B) 10.8% | Potency (3D7) | Potency (7G8) | Potency (AA1029) | Potency (AS120) | Potency (ATS189) | Potency (ATS95) | Potency (C2A) | Potency (CP185) | Potency (CP191) | Potency (CP192) | Potency (CP194)

O=C1CCC(=O)N1CO
inactive: activity, negative = inhibition ([1]; parasite line A) -2.35% | activity, negative = inhibition ([1]; parasite line B) 7.84% | Potency (3D7) | Potency (7G8) | Potency (AA1029) | Potency (AS120) | Potency (ATS189) | Potency (ATS95) | Potency (C2A) | Potency (CP185) | Potency (CP191) | Potency (CP192) | Potency (CP194)

Source: PubChem BioAssay (NCATS)
